Sm TGR inh – blocks Schistosoma mansoni thioredoxin glutathione reductase | purified TGR, DTNB reduction, TNB absorbance 405 nm | Potency, µM (highest dose often 114 µM), actives largely listed as inhibitors | 3% of 360,000 active | Q962Y6 | AID 485364; note: nearly all actives have a fitted effect of over 60% in size
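First, TGR (20 nM dispensed) and NADPH were mixed with compound. Second, a 15 min room-temperature incubation followed. Third, further NADPH and then DTNB were added to start the reaction. Finally, TNB absorbance was monitored kinetically.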
TbPYK inhibitor – T. brucei pyruvate kinase inhibition. TbPYK enzyme, Kinase-Glo Plus ATP luminescence, 45 min. Potency, µM (highest dose often 76.8 µM), usual class: inhibitors. 0.12% of 410,000 active; note: nearly all actives have a fitted effect of over 50% in size
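Quantitative HTS: titrated library compounds versus trypanosomal pyruvate kinase in TEA buffer (pH 7.2) containing KCl, MgCl2, BSA and Tween-20. Reactions were initiated with ADP, 130 uM final. Kinase-Glo Plus luminescence was read after 45 min at RT.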
RE007 growth inh – less growth of the S. pombe RE007 Vpr strain. 0.21% of 360,000 active. S. pombe RE007 Vpr strain, BacTiter-Glo ATP luminescence, 24 h. Potency, µM (doses to about 92.2 µM), usual class: inhibitors. AID 651644; active = well fitted falling curve with a large enough effect; inconclusive = small, poorly fitted or top-dose-only effect; inactive = no such curve, though single readings can be large or run the other way; note: nearly all actives have a fitted effect of over 50% in size
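Fission yeast strain RE007, carrying one chromosomally integrated HIV-1 vpr copy, was seeded at OD 0.01 in PMG+AL medium with 23 nL pinned compound. After 24 h at 30 °C and 99% humidity, viability was read by BacTiter-Glo luminescence.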
LmPK inh – inhibitors of Leishmania mexicana pyruvate kinase; Q27686; purified LmPK, Kinase-Glo ATP luminescence, 1 h; Potency, µM (series often up to 57.5 µM), actives largely listed as inhibitors; 0.37% of 290,000 active
Target sequence (Q27686 whole entry, looked up): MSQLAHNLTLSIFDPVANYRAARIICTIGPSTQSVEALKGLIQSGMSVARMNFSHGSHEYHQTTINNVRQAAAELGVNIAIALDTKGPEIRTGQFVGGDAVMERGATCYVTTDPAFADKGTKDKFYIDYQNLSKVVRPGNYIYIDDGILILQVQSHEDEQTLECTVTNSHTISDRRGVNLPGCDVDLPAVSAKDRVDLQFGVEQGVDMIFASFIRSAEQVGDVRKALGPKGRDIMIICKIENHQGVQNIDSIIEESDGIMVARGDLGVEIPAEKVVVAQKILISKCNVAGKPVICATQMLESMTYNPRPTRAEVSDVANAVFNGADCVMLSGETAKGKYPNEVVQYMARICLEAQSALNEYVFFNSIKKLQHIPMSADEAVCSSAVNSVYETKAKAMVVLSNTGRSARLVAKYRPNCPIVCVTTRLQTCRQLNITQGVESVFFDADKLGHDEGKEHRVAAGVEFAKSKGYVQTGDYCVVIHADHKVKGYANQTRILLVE
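Purified LmPK (0.1 nM) with 0.5 mM PEP and 0.1 mM ADP in imidazole buffer pH 7.2 with MgCl2/KCl, 1 h at room temperature. ATP formed was read by luciferase luminescence and normalized to no-enzyme and uninhibited controls.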
Giardia FBPA inh – blocks Giardia fructose-bisphosphate aldolase activity | A8B2U2 | purified Giardia FBPA | Potency, µM (series often up to 59.6 µM), most hits filed as inhibitors | 0.71% of 290,000 active; note: nearly all actives have a fitted effect of over 55% in size
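Giardia FBPA (40 nM reagent) was preincubated 10 min at RT with compound (up to 57.5 uM final), then substrate plus GAPDH/TPI/NAD/arsenate coupling system with diaphorase/resazurin was added; resorufin fluorescence (525/598 nm) was read after 20 min.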
Hits are given with their value; – = inactive; ? = inconclusive; · = no result given; [ ] = remark or other dose. Compounds with a hit are over-represented: about 3.3% of the library has one in this group of screens. Unless noted, calls come from the whole dose curve; as a rule, active = well fitted curve in the direction sought with a large enough effect; inconclusive = small, poorly fitted or top-dose-only effect, or another doubt; inactive = no such curve, though single readings can be large; an effect the other way counts as inactive or inconclusive.

SMILES	Sm TGR inh	TbPYK inhibitor	RE007 growth inh	LmPK inh	Giardia FBPA inh
COc1ccc(N2C(=O)CC(N3CCN(c4ccc(Cl)cc4)CC3)C2=O)cc1 (stereo unspecified)	45µM	–	–	–	–
CCN1c2ccccc2-c2nc(SCC(=O)Nc3cc(C)c(Cl)cc3OC)ncc2S1(=O)=O	–	–	·	·	·
C/C=C1/C[N+]2(C)CCC34C(=C(C=O)[C@H]1C[C@@H]32)Nc1ccccc14 (stereo partly specified)	28µM	–	–[18.4 µM]	·	·
O=C(O)c1cccc(S(=O)(=O)Nc2ccc3[nH]c(=O)[nH]c3c2)c1	–	–	–	–	?
CCOC(=O)c1cc(OC(=O)c2ccccc2OC)n(-c2ccccc2)n1	35µM	–	–	–	–
CCOCCCNC1=C(Cl)C(=O)c2ccccc2C1=O	1.8µM	?	?	?	–
COCCNc1nc(NCc2cccc(OC)c2)c2sccc2n1	·	–	–	·	·
CC1(C)CC2(C)OC(=N)C1(C#N)C2(C#N)C#N (stereo unspecified)	13µM	–	–	–	–
CC1c2ccccc2N(NC(=O)Cc2ccccc2)C1C (stereo unspecified)	–	–	–	–	–
CCOc1ccc(N2CC(C(=O)NCC(=O)Nc3ccc(F)c(F)c3F)CC2=O)cc1 (stereo unspecified)	32µM	–	–	·	·
CCc1nnc(NC(=O)CN2CCN(c3cccc(OC)c3)CC2)s1	–	–	–	–	–
O=C(O)c1ccc(Nc2nc3c(s2)CCCC3)cc1	·	–	–	–	–
Oc1ccc(C(c2nnnn2C2CCCCC2)N2CCOCC2)cc1 (stereo unspecified)	2.8µM	–	–	–	–
O=C1CN(CC(=O)N2CCOCC2)c2ccccc2O1	20µM	·	·	–	?
O=C(NC(=S)N1C[C@H]2C[C@H](C1)c1cccc(=O)n1C2)c1ccc(Cl)cc1	–	–	–	–	?
CCOc1cc(C2NC(=O)NC(O)(C(F)(F)F)C2C(=O)c2ccccc2)ccc1OC (stereo unspecified)	–	–	–	–	–
Cc1nccn1CC(=O)N/N=C/c1cc(Br)cs1	–	–	–	–	–
CCc1ccc(-n2nc(C)c3c(C(=O)NCCc4ccc(OC)c(OC)c4)cc(C)nc32)cc1	–	–	·	·	·
CC(C)(C)c1cc(CN2CCN(CCO)CC2)cc(C(C)(C)C)c1O	2.5µM	–	–	–	–
CN(Cc1ccon1)Cc1cn(C)nc1-c1ccc(Oc2ccccc2)cc1	–	–	–	–	–
CCOC(=O)Cc1csc(NC(=S)NC(=O)c2ccc(Cl)cc2)n1	–	–	–	–	?
CC(C)(C)C1CCc2sc(C(=O)NNC(=O)CCl)cc2C1 (stereo unspecified)	11µM	–	–	–	–
Cn1c(C(=O)N2CCN(C(=O)c3ccco3)CC2)cc2c(=O)n3ccccc3nc21	45µM	–	–	–	–
C#CCOc1ccc(C2C3=C(CCCC3=O)N(CC(=O)O)C3=C2C(=O)CCC3)cc1Br	40µM	–	–	–	–
CC(=O)OCC1=C(C(=O)O)N2C(=O)C(NC(=O)c3ccc(COc4ccc(Cl)cc4)o3)C2SC1 (stereo unspecified)	22µM	–	–	–	–
SMILES	Sm TGR inh	TbPYK inhibitor	RE007 growth inh	LmPK inh	Giardia FBPA inh
Nc1nc2c(s1)COc1ccccc1-2	–	–	–	–	–
O=C(CSc1nnc(-c2cnccn2)n1Cc1ccco1)c1ccc2ccccc2c1	25µM	–	–	–	–
CCNC(=S)NNC(=O)c1ccc(OC)cc1	–	–	–	–	–
CCOC(=O)COc1c(-c2ccc(OC)cc2)oc2ccccc2c1=O	–	–	–	–	–
COc1ccc(NC(=O)c2c(NCc3cccs3)sc3c2CCCC3)cc1	32µM	?	·	·	·
Cc1nc2c(s1)sc1ccccc12	–	–	–	–	–
CN1CCc2c(C#N)c(Cl)nc(Cl)c2C1	32µM	–	–	–	–
CCc1ccc(C(=O)c2cc3ccc(O)cc3oc2=O)cc1	–	–	–	–	–
O=[N+]([O-])c1ccc(S(=O)(=O)Nc2nnc(C(F)(F)F)s2)cc1	14µM	–	–	–	–
CC(=O)OCC1(C)CN(c2ccccc2)N(C(C)=O)C1=O (stereo unspecified)	–	–	–	–	–
O=C(/C=C/c1ccccc1)NC(=S)N1C[C@H]2C[C@H](C1)c1cccc(=O)n1C2	–	–	–	–	?
Cc1cc(C)cc(Cn2ncc(Cl)c(Cl)c2=O)c1	2.8µM	–	–	–	–
O=C1CC(SCc2nc3ccccc3[nH]2)C(=O)N1c1cccc(Cl)c1 (stereo unspecified)	?	–	28µM	–	–
COc1ccc(C2CC23N=C(c2ccccc2)OC3=O)cc1 (stereo unspecified)	22µM	–	–	–	–
O=c1c(Cl)c(Cl)cnn1-c1ccccc1	40µM	–	–	–	–
O=C(Cn1cc2c(n1)CCCC2)Nc1ccccc1Br	–	–	–	–	–
Nc1cc(-c2ccco2)no1	28µM	–	–	–	?
N#CC1=C(SCC(=O)Nc2ccc(C(=O)O)cc2)NC(=O)CC1c1ccco1 (stereo unspecified)	35µM	–	–	–	–
Nc1ccc2nc(CCCCCCc3nc4ccc(N)cc4[nH]3)[nH]c2c1	–	–	–	–	–
O=C(CN1CCN(S(=O)(=O)c2ccc(Cl)cc2)CC1)c1ccc(O)c(O)c1	20µM	–	–	–	·
COC(=O)C(NC(=S)N1CC2C[C@@H](C1)Cn1c2cccc1=O)C(C)C (stereo partly specified)	–	–	–	–	–
N/C(=N\OC(=O)c1ccccc1Cl)c1ccncc1	–	–	?	–	–
CCn1c(SCC(=O)NCc2ccco2)nnc1C1CCCC1	40µM	–	–	–	–
COC(=O)c1ccc(C(=O)OC)c(NC(=O)/C=C/C(=O)O)c1	10µM	–	–	–	–
COc1cc2cnc(-c3ccccc3)c(-c3cc(OC)c(OC)c(OC)c3)c2cc1OC	3.2µM	–	–	·	·
CC1(C)CC2(CC(c3ccccc3F)c3ccc(O)c(O)c3O2)NC(=S)N1 (stereo unspecified)	1.12µM	?	–	–	?
CCCN(CCC)C(=O)/C=C/c1cccc([N+](=O)[O-])c1	–	–	–	–	–
Cc1cccc(Nc2nc3c(s2)CCCC3)c1	–	–	25µM	–	–
COc1ccc(OC)c(S(N)(=O)=O)c1	–	–	–	–	–
Cc1ccc(NS(=O)(=O)c2ccc(-c3ccc(=O)[nH]n3)o2)cc1Cl	–	–	–	–	–

High-throughput results: PubChem BioAssay, National Center for Advancing Translational Sciences (NCATS)
